Compound activity as filed in PubChem BioAssay.
ST2 inh – inhibitors of human ST2 (IL1RL1) binding to IL-33, primary screen, biochemical, AlphaLISA | inhibition, % for hits at 17 µM | AlphaLISA ST2-Fc/biotin-IL-33 interaction, 1 h | AID 1259354, 2018 | Interleukin-1 receptor-like 1 (Homo sapiens), Q01638 | 2.3% of 78,000 active; in the data active = inhibition above about 30%
Target sequence (Q01638 whole entry, looked up): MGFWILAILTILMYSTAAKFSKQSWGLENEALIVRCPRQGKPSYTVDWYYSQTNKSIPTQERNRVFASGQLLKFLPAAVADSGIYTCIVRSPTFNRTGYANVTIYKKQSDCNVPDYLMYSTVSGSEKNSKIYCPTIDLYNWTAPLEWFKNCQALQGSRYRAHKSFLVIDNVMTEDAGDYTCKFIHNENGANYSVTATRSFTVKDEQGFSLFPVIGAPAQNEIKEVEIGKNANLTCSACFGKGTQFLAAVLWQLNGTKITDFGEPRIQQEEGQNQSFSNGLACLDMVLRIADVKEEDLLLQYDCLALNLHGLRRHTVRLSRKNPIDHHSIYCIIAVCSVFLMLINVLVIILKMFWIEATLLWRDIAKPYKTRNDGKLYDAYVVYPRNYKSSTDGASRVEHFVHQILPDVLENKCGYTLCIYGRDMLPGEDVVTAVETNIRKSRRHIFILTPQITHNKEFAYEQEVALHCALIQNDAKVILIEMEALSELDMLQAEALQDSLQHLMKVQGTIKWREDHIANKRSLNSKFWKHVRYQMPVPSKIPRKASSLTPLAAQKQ
* hit, by the source's call; i = inactive; ! = not active in a repeat. The sample as a whole holds a higher share of hits than the screen did.

SMILES	ST2 inh
Cc1ccc(CNC(=O)CN(c2ccc(C(C)C)cc2)S(=O)(=O)c2c(C)nn(C)c2C)cc1	i
COc1ccc(CN2CCN(C3CCCCC3)C(=O)C2)cc1C(=O)O	i
COc1ccccc1NC(=O)CNC(=O)c1cn(-c2ccccc2OC)c(=O)c2ccccc12	i
Cc1ccc(C(=O)O)cc1NS(=O)(=O)c1cccc2nsnc12	i
CC1=C/C(=N/OC(=O)c2cccc(Cl)c2)C=CC1=O	i
Cn1c(=O)c2c(nc(SCC(=O)O)n2Cc2cc3c(cc2Cl)OCO3)n(C)c1=O	37.0%*
Cc1cccc(N(CC(=O)Nc2ccccc2Cl)S(=O)(=O)c2ccccc2)c1C	i
CC(=O)Nc1ccc(S(=O)(=O)Nc2nc3ccccc3nc2Nc2cccc(O)c2)cc1	i
COc1cc(C(=O)N2CCCN(C)C3(CCN(C)CC3)C2)nc(OC)n1	33.0%*
COc1cc2c3c(c1)C(C)=CC(C)(C)N3C(=O)C2=O	70.0%*
C=CCN(CC=C)C(=O)CN1CC=C(n2c(=O)[nH]c3ccccc32)CC1	31.0%*
COc1cccc(C=Nc2ccc(S(=O)(=O)Nc3cc(C)on3)cc2)c1O	i
CCN(CC)c1ccc(C=Nc2ccc(OC)cc2OC)c(O)c1	35.0%*
Cn1c(Cc2ccccc2)nnc1Sc1ccc(C(=O)O)cc1[N+](=O)[O-]	i
Cc1ccc(C2Nc3ccccc3NC3=C2C(=O)CCC3)o1 (configuration not stated)	32.0%*
COc1ccc2cc3cc(C(=O)N(C)c4ccc(Br)cc4)oc3nc2c1	i
O=C(Nc1ccc2c(c1)OCO2)c1coc(=O)c2ccccc12	i
O=C1C(=O)N(CN2CCCCCC2)c2ccccc21	42.0%*
O=C(NCCC1=CCCCC1)c1ccc2c(c1)ncn2C1CCCC1	i
COc1ccc(C2=NN(CN3C(=O)C(=O)c4ccccc43)C(c3cccc([N+](=O)[O-])c3)C2)cc1 (configuration not stated)	39.0%*
CCc1ccc(NS(=O)(=O)c2ccc(OC)c(OC)c2)cc1	i
CCn1ccnc1CNC1CC(=O)N(Cc2ccc(F)cc2)C1 (configuration not stated)	i
CCc1cc(Sc2ccccc2NC(=O)Nc2ccc(Cl)cc2)n2ncnc2n1	i
O=C(Nc1ccc2c(c1)CN(C(=O)Cn1cncn1)CC2)C1CCCO1 (configuration not stated)	i
CC1CCN(CCCNC(=O)c2ccc(Nc3cc(-c4ccccc4)ncn3)cc2)CC1	i
SMILES	ST2 inh
COc1ccc(CNc2ccccc2C(=O)O)cc1	i
CCCCOc1ccc2c3c(c(=O)oc2c1)CCCC3	i
Cc1ccc(C(=O)Nc2cccc(OCc3cc(=O)n4ccc(C)cc4n3)c2)cc1	i
Cc1ccc(NC2CCCN(C(=O)c3cc(=O)c4ccccc4o3)C2)cc1C (configuration not stated)	i
CCCCOc1ccc(/C=c2\sc3ncnn3c2=O)cc1OC	i
C[C@H]1[C@@H]2[C@@H](O)C([C@H](C)C(=O)NCc3ccccc3Cl)CC[C@@]2(C)CC[C@@H]1NC(=O)c1ccncc1 (some centres not stated)	i
CCOC(=O)C1C(=O)C=C(c2ccc(OC)c(OC)c2)CC1c1cccs1 (configuration not stated)	i
CC(=O)c1cccc(NC(=O)O[C@@H]2CO[C@H]3[C@@H]2OC[C@@H]3NC(=S)Nc2cc(C)cc(C)c2)c1	i
O=C(Cn1c(=O)[nH]c2ccsc2c1=O)NC1CCCC1	i
O=C1c2ccccc2NC(c2ccc(Br)cc2)N1Cc1ccccc1 (configuration not stated)	i
COc1ccc(NC(=O)N2CC[C@H]3CC(=O)N(CCN4CCNC4=O)CC[C@H]3C2)cc1	53.0%*
Cc1cc(C)n(-c2ccccc2)n1	i
CC1(C#CCN2CCCCC2)CC1(Cl)Cl (configuration not stated)	i
CCOC(=O)c1c(NC(=O)c2cc(=O)c3ccccc3o2)sc(C)c1C	i
CCCCOC(=O)Nc1ccccc1F	i
Clc1ccc(-c2noc([C@@H]3Cc4nc[nH]c4CN3Cc3cccs3)n2)cc1	30.0%*
O=C1NC(=Nc2ccccc2)SC1Cc1cccc([N+](=O)[O-])c1 (configuration not stated)	i
Cc1ccc(-n2c(SCc3cccc(F)c3)nc3c(c2=O)SCC3)cc1	33.0%*!
COc1cc(OC)c(CN2CCN(c3ccccc3F)CC2)cc1Br	36.0%*
CCOc1ccc(C(=O)Nc2ccc(Nc3nc(C)cc(Nc4ccc(OC)cc4)n3)cc2)cc1	30.0%*
COc1cc(NC(=O)N[C@H]2CO[C@H]3[C@@H]2OC[C@@H]3Nc2nccc(-c3cccs3)n2)cc(OC)c1	i
CCc1ccc(NC(=O)CN2CCN(Cc3ccccc3C)S2(=O)=O)cc1	i
COc1ccc2oc(=O)c(C(=O)Nc3ccc(I)cc3)cc2c1	i
COc1nc(N)c(C#N)c(-c2ccc(N(C)C)cc2)c1C#N	i
N=c1c2c(-c3ccccc3)c(-c3ccccc3)oc2ncn1CCCO	i
SMILES	ST2 inh
O=C(Nc1nc(-c2ccccc2)cs1)c1ccccc1	i
N#Cc1c([N+](=O)[O-])cc([N+](=O)[O-])cc1S(=O)(=O)Cc1ccccc1	i
O=C1c2ccccc2-c2ncnc3c(S(=O)(=O)O)cc(O)c1c23	i
Cc1c(N=Cc2cc([N+](=O)[O-])ccc2O)c(=O)n(-c2ccccc2)n1C	i
O=C(c1c(F)c(F)c(F)c(F)c1F)N1CCc2ccccc2C1	i
CCc1nccn1CCC(=O)N1CCCC2(CCN(C)CC2)CC1	i
c1coc(CN(Cc2ccsc2)Cc2cccc3cnccc23)c1	i
COc1c(Cl)cc(Cl)cc1C(=O)Nc1ccccc1N1CCOCC1	i
COc1ccc(-c2nc3c4c5c(sc4ncn3n2)CCCCC5)cc1OC	i
COCc1cc(C)nc(SCC(=O)c2ccc(C)cc2C)c1C#N	i
O=C1NC(c2ccc(Br)cc2)=C(c2ccccc2)C1=O	i
O=C1OC(c2cccc(F)c2)=N/C1=C/c1ccc(-c2ccccc2[N+](=O)[O-])o1	i
NC(=O)[C@H](CC1CCCCC1)NC(=O)[C@@H]1CN(C(=O)Nc2ccccc2)CCN1C(=O)NC1CCCCC1	i
Cc1ccc2c(c1)c1c(n2CCC#N)CCN(C)C1	42.0%*
Cc1ccc(NCC(O)COc2ccccc2)cc1C (configuration not stated)	35.0%*
CC(C)c1ccc(C(=O)Nc2cccc(-c3nc4ncccc4o3)c2)cc1	i
O=C(NCCC1=CCCCC1)c1cc2cc(Cl)cc(Cl)c2oc1=O	i
c1cc2c(-c3ccc(CN4CCOCC4)cn3)cc(NC3CCCC3)nc2[nH]1	i
COc1ccc(C(=O)c2ccccc2)c(OCC(=O)N(C)C)c1	i
O=C(NCCN1CCCC1)c1ccc2c(c1)NC(=O)C(N1CCCC1)S2 (configuration not stated)	i
O=C(NC1C=CS(=O)(=O)C1)c1cnn2c1CCCC2 (configuration not stated)	i
COc1ccc(-c2csc(/C(C#N)=C/c3cccs3)n2)cc1	50.0%*
Cc1ccc(NC(=O)c2cnccn2)c(Br)c1	39.0%*
O=c1/c(=C\c2cccc([N+](=O)[O-])c2)sc2nc3ccccc3n12	i
CCC/C=C/c1ccc(-c2nc(C)no2)cn1	i
CC(N)=NS(=O)(=O)c1ccc(Cl)cc1	i
Brc1ccc2nc(-c3ccccn3)c(Nc3ccccc3)n2c1	i
O=C(/C=C/c1ccc(Cl)cc1Cl)NCCNc1c(Cl)cccc1[N+](=O)[O-]	i
